Measurements published in PubChem BioAssay (NCATS).
Records with an inconclusive call do not appear. A call without a number means that no potency is given here. Some structures have more than one record in an assay (separate samples or runs), and their calls can disagree. The source made the active and inactive calls. Calls come from the whole dose curve; as a rule, active = well fitted curve in the direction sought with a large enough effect; inconclusive = small, poorly fitted or top-dose-only effect, or another doubt; inactive = no such curve, though single readings can be large or run the other way.

System: not listed separately
Test: Viability counterscreen for antagonist of constitutive androstane receptor (CAR) against the NCATS DSHEA and TCM libraries (AID 1794837);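 note: compound exposure lasted 24 h before viability reading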
Details: CAR reporter cell line viability counterscreen, qHTS; series mostly up to 40 µM
Procedure, shortened: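 Cells: HepG2 line carrying CYP2B6 reporter and hCAR, seeded and attached 5 h. Then pin-transferred test substances plus agonist CITCO at 48 uM final; 24 h incubation; fluorogenic viability reagent, 1 h.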

Structure (SMILES) | outcome
O=c1cc(-c2ccc(O)cc2)oc2cc(O)cc(O)c12 | inactive
COc1cc(O)c2c(c1)C(=O)c1cc(C)cc(O)c1C2=O | inactive
O=c1c(-c2ccc(O)cc2)coc2cc(O[C@@H]3O[C@H](CO)[C@H](O)[C@H](O)[C@H]3O)ccc12 | inactive

System: not listed separately
Test: Viability counterscreen for agonist of constitutive androstane receptor (CAR) against the NCATS DSHEA and TCM libraries (AID 1794838);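 note: HepG2 cells with CYP2B6 reporter and hCAR plus 0.75 µM PK11195 antagonist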
Details: HepG2 cell viability counterscreen, CAR agonist assay, co-treated with 0.75 µM CAR antagonist; series mostly up to 40 µM
Procedure, shortened: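 Cell health was measured as CellTiter-Fluor signal in HepG2-CYP2B6-hCAR cells treated for 24 h with substances alongside the hCAR antagonist PK11195 (0.75 uM final).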

Structure (SMILES) | outcome
O=c1cc(-c2ccc(O)cc2)oc2cc(O)cc(O)c12 | inactive
COc1cc(O)c2c(c1)C(=O)c1cc(C)cc(O)c1C2=O | inactive
O=c1c(-c2ccc(O)cc2)coc2cc(O[C@@H]3O[C@H](CO)[C@H](O)[C@H](O)[C@H]3O)ccc12 | inactive

System: not listed separately
Test: HepG2 viability counterscreen (readout 2: ATP content) against the NCATS DSHEA and TCM libraries (AID 1794840)
Details: ATP content luminescence; series mostly up to 27.3 µM
Procedure, shortened: (§1)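 Same wells read twice: first fluorescence from cleaved GF-AFC substrate (25 uM final, 30 min, 37C) for live-cell protease, then CellTiter-Glo luminescence after 30 min at room temperature for ATP. HepG2 cells were exposed ~24 h to substances.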

Structure (SMILES) | outcome
O=c1cc(-c2ccc(O)cc2)oc2cc(O)cc(O)c12 | inactive
COc1ccc(-c2coc3cc(O)ccc3c2=O)cc1 | inactive
COc1cc(O)c2c(c1)C(=O)c1cc(C)cc(O)c1C2=O | inactive
O=c1c(-c2ccc(O)cc2)coc2cc(O[C@@H]3O[C@H](CO)[C@H](O)[C@H](O)[C@H]3O)ccc12 | inactive

System: not listed separately
Test: HepG2 viability counterscreen (readout 1: protease activity) against the NCATS DSHEA and TCM libraries (AID 1794841);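 note: cells exposed to compounds for about 24 h before the protease read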
Details: qHTS concentration series; series mostly up to 27.3 µM
Procedure, shortened: as §1

Structure (SMILES) | outcome
O=c1cc(-c2ccc(O)cc2)oc2cc(O)cc(O)c12 | inactive
COc1ccc(-c2coc3cc(O)ccc3c2=O)cc1 | inactive
COc1cc(O)c2c(c1)C(=O)c1cc(C)cc(O)c1C2=O | inactive
O=c1c(-c2ccc(O)cc2)coc2cc(O[C@@H]3O[C@H](CO)[C@H](O)[C@H](O)[C@H]3O)ccc12 | inactive

Target: Metallo-beta-lactamase type 2 (Klebsiella pneumoniae) (UniProt C7C422)
Test: qHTS to identify inhibitors of the New Delhi Metallo-beta-lactamase (NDM): assay validation screen against the NCATS LOPAC Collection (AID 1794843); note: potency is the fitted concentration of half-maximal effect
Details: NDM-1 enzyme, nitrocefin hydrolysis, absorbance 485 nm; series mostly up to 38.4 µM
Procedure, shortened: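 NDM-1 at 2 nM final in 50 mM HEPES pH 7.0 with 1 uM ZnSO4 and 0.01% Tween20 was preincubated with library compounds in DMSO. Nitrocefin (50 uM stock) was then added, and absorbance at 485 nm was read at the kinetic plateau.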

Sequence of Metallo-beta-lactamase type 2 (Klebsiella pneumoniae) (C7C422 whole entry, looked up): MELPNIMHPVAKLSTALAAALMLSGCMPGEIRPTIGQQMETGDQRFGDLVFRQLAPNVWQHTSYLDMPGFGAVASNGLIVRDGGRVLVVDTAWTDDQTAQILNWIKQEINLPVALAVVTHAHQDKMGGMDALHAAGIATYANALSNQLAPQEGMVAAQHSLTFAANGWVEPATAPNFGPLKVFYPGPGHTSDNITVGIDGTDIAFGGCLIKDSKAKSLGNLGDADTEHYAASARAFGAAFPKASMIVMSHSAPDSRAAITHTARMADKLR

Structure (SMILES) | Potency
CC(C)NCC(O)COc1cccc2[nH]ccc12 (stereo unspecified) | inactive
CCN(CC)CCNC(=O)c1ccc(N)cc1 | inactive
NC(N)=Nc1nc(CSCC/C(N)=N/S(N)(=O)=O)cs1 | inactive
CC/C(=C(\c1ccccc1)c1ccc(OCCN(C)C)cc1)c1ccccc1 | 14.1 µM (active) and inactive
CCn1cc(C(=O)O)c(=O)c2ccc(C)nc21 | inactive
O=C(NCCN1CCOCC1)c1ccc(Cl)cc1 | inactive
NCCS | inactive
CC(=O)c1ccc(S(=O)(=O)NC(=O)NC2CCCCC2)cc1 | inactive
O=c1cc(-c2ccc(O)cc2)oc2cc(O)cc(O)c12 | inactive
CC(C)(C)c1ccc(C(O)CCCN2CCC(C(O)(c3ccccc3)c3ccccc3)CC2)cc1 (stereo unspecified) | inactive
COc1cccc(-c2cc(=O)c3ccccc3o2)c1N | inactive
CC1=C(/C=C/C(C)=C/C=C/C(C)=C/C(=O)Nc2ccc(O)cc2)C(C)(C)CCC1 | inactive
O=C(O)CCc1nc(-c2ccccc2)c(-c2ccccc2)o1 | inactive
CCN(CC)CCOC(=O)c1ccc(N)cc1 | inactive
Clc1ccc(C(c2ccc(Cl)cc2)n2cc[n+](CC(OCc3ccc(Cl)cc3Cl)c3ccc(Cl)cc3Cl)c2)cc1 (stereo unspecified) | inactive
CN(C)CCC(c1ccccc1)c1ccccn1 (stereo unspecified) | inactive
COc1ccccc1N1CCN(CCCNc2cc(=O)n(C)c(=O)n2C)CC1 | inactive
COC(=O)[C@@H]1[C@H]2C[C@H]3c4[nH]c5ccccc5c4CCN3C[C@@H]2CC[C@@H]1O | inactive
CCCCC1C(=O)N(c2ccccc2)N(c2ccccc2)C1=O | inactive
Clc1ccc(Cn2c(CN3CCCC3)nc3ccccc32)cc1 | inactive
CCCNC(=O)NS(=O)(=O)c1ccc(Cl)cc1 | inactive
CC(=O)O[C@]1(C(C)=O)CC[C@H]2[C@@H]3C=C(Cl)C4=CC(=O)[C@@H]5C[C@@H]5[C@]4(C)[C@H]3CC[C@@]21C | inactive
Cc1cccc(C)c1OCC(C)N (stereo unspecified) | inactive
CCN(CC)C(=O)c1ccc(O)c(OC)c1 | inactive
C[N+](C)(C)CCCCCC[N+](C)(C)C | inactive
CCN1CCC[C@H]1CNC(=O)c1cc(S(N)(=O)=O)ccc1OC | inactive
O=C1NCC2(CCN(CCc3ccccc3)CC2)O1 | inactive
